# Among all 2,000 compounds or so, about 110 (5.5%) showed an effect of 50% or more. What follows is part of a selection rich in strong results, with near analogues and random picks from the rest.
# Target: Genome polyprotein (dengue virus type 2) (UniProt P29990)
# [1] = Thailand/16681/1984, Concentration 25.0 uM, Number of replicates 1.0
compound,measurement,setting,value
NCc1cccc(NC(=O)[C@@H](CCC(N)=O)NC(=O)OCc2ccccc2)c1,inhibition,"Thailand/16681/1984, Concentration 49.5 uM, Number of replicates 2.0, Standard deviation 0.6750820884014238 %",-3.1%
same,inhibition,"Thailand/16681/1984, Concentration 99.01 uM, Number of replicates 2.0, Standard deviation 2.465072002477128 %",-1.7%
same,inhibition,"Thailand/16681/1984, Concentration 198.0 uM, Number of replicates 2.0, Standard deviation 2.5897319885400165 %",-0.981%
NCc1cccc(NC(=O)[C@@H](NC(=O)OCc2ccccc2)c2ccccc2)c1,inhibition,"Thailand/16681/1984, Concentration 49.5 uM, Number of replicates 2.0, Standard deviation 1.0300513707602847 %",0.869%
same,inhibition,"Thailand/16681/1984, Concentration 99.01 uM, Number of replicates 2.0, Standard deviation 0.7240873671299501 %",0.819%
same,inhibition,"Thailand/16681/1984, Concentration 198.0 uM, Number of replicates 2.0, Standard deviation 0.6193503939215136 %",0.644%
NCc1cccc(NC(=O)[C@@H](NC(=O)OCc2ccccc2)c2ccc(OCc3ccccc3)cc2)c1,inhibition,"Thailand/16681/1984, Concentration 49.5 uM, Number of replicates 2.0, Standard deviation 0.05193031216203084 %",99.8%
same,inhibition,"Thailand/16681/1984, Concentration 99.01 uM, Number of replicates 2.0, Standard deviation 0.07343936624368645 %",99.8%
same,inhibition,"Thailand/16681/1984, Concentration 198.0 uM, Number of replicates 2.0, Standard deviation 0.025182910572653226 %",99.6%
NCc1cccc(NC(=O)[C@@H](NC(=O)OCc2ccccc2)c2ccc(Br)cc2)c1,inhibition,"Thailand/16681/1984, Concentration 49.5 uM, Number of replicates 2.0, Standard deviation 0.0939294781157427 %",-4.11%
same,inhibition,"Thailand/16681/1984, Concentration 99.01 uM, Number of replicates 2.0, Standard deviation 0.02096957442071617 %",99.8%
same,inhibition,"Thailand/16681/1984, Concentration 198.0 uM, Number of replicates 2.0, Standard deviation 0.044447729264800756 %",99.8%
CCCCCC(=O)N[C@H](C(=O)NCc1ccc(NC(=N)N)cc1)c1ccc(OCc2ccccc2)cc1,inhibition,"Thailand/16681/1984, Concentration 49.5 uM, Number of replicates 2.0, Standard deviation 0.35669280924008506 %",0.374%
same,inhibition,"Thailand/16681/1984, Concentration 99.01 uM, Number of replicates 2.0, Standard deviation 0.1951319007042223 %",2.1%
same,inhibition,"Thailand/16681/1984, Concentration 198.0 uM, Number of replicates 2.0, Standard deviation 2.320076788942105 %",11.9%
NCc1cccc(NC(=O)[C@@H](NC(=O)OCc2ccccc2)c2ccc(F)c(F)c2)c1,inhibition,"Thailand/16681/1984, Concentration 49.5 uM, Number of replicates 2.0, Standard deviation 1.4013065114851189 %",-6.54%
same,inhibition,"Thailand/16681/1984, Concentration 99.01 uM, Number of replicates 2.0, Standard deviation 2.1722806038563465 %",-6.15%
same,inhibition,"Thailand/16681/1984, Concentration 198.0 uM, Number of replicates 2.0, Standard deviation 2.359590386651735 %",-2.47%
CCCCCC(=O)N[C@H](C(=O)NCc1ccc(N)nc1)c1ccc(OCc2ccccc2)cc1,inhibition,"Thailand/16681/1984, Concentration 49.5 uM, Number of replicates 2.0, Standard deviation 0.5514996049599625 %",-5.35%
same,inhibition,"Thailand/16681/1984, Concentration 99.01 uM, Number of replicates 2.0, Standard deviation 6.42872691267386 %",2.25%
same,inhibition,"Thailand/16681/1984, Concentration 198.0 uM, Number of replicates 2.0, Standard deviation 0.7744386054656718 %",-1.4%
O=Cc1ccc(N2CCC(C(=O)N3CCC(=C4c5ccc(Cl)cc5CCc5cccnc54)CC3)CC2)cc1,inhibition,[1],-7.77%
Cc1cc(CO)c2cccc(Cc3cccc(C(=O)N4CC[C@@H](O)C4)c3)c2n1,inhibition,"Thailand/16681/1984, Concentration 49.95 uM, Number of replicates 2.0, Standard deviation 0.8940031033980441 %",-6.42%
same,inhibition,"Thailand/16681/1984, Concentration 99.9 uM, Number of replicates 2.0, Standard deviation 1.7851314545528572 %",-4.22%
Cc1cc(NC(=O)c2[nH]c([C@H]3CCCNC3)nc2C)n[nH]1,inhibition,"Thailand/16681/1984, Concentration 49.5 uM, Number of replicates 2.0, Standard deviation 0.1819338679741269 %",-0.694%
same,inhibition,"Thailand/16681/1984, Concentration 99.01 uM, Number of replicates 2.0, Standard deviation 0.4335851561467917 %",-1.03%
same,inhibition,"Thailand/16681/1984, Concentration 198.0 uM, Number of replicates 2.0, Standard deviation 0.7148425402027826 %",-1.18%
O=Cc1ccc(N2CCC(C(=O)Nc3nnc(Cl)cc3Br)CC2)cc1,inhibition,[1],33%
Cc1cc(CO)c2cccc(Cc3cccc(NC(=O)c4cccc(Cn5cncn5)c4)c3)c2n1,inhibition,"Thailand/16681/1984, Concentration 49.95 uM, Number of replicates 2.0, Standard deviation 0.03445572300723204 %",-2.36%
same,inhibition,"Thailand/16681/1984, Concentration 99.9 uM, Number of replicates 2.0, Standard deviation 1.2505418184916173 %",1.37%
O=Cc1ccc(N2CCC(C(=O)NCC(=O)c3ccccc3F)CC2)cc1,inhibition,[1],12.6%
O=Cc1ccc(N2CCC(C(=O)N[C@@H]3CCCN(Cc4ccccc4)C3)CC2)cc1,inhibition,[1],13.3%
CSCC[C@H](NC(=O)OC(C)(C)C)C(=O)N1CCC[C@H]1C(=O)N1CCNCC1,inhibition,"Thailand/16681/1984, Concentration 49.5 uM, Number of replicates 2.0, Standard deviation 0.18656479510110988 %",-1.01%
same,inhibition,"Thailand/16681/1984, Concentration 99.01 uM, Number of replicates 2.0, Standard deviation 0.6673278690655411 %",-1.03%
same,inhibition,"Thailand/16681/1984, Concentration 198.0 uM, Number of replicates 2.0, Standard deviation 0.6237960118923063 %",-0.61%
CNC(=O)C[C@@H](C)NS(=O)(=O)c1ccc(Oc2ccccc2Cl)cc1,inhibition,"Thailand/16681/1984, Concentration 49.5 uM, Number of replicates 2.0, Standard deviation 1.3030195128486834 %",0.058%
same,inhibition,"Thailand/16681/1984, Concentration 99.01 uM, Number of replicates 2.0, Standard deviation 1.4693139392091605 %",1.01%
same,inhibition,"Thailand/16681/1984, Concentration 198.0 uM, Number of replicates 2.0, Standard deviation 0.5754244321045655 %",1.94%
CCN(Cc1cnn(CC)c1)C(=O)C1CCN(c2ccc(C=O)cc2)CC1,inhibition,[1],12.7%
NCc1cccc(CNC(=O)[C@@H](NC(=O)OCc2ccccc2)c2ccc(OCc3ccccc3)cc2)c1,inhibition,"Thailand/16681/1984, Concentration 49.5 uM, Number of replicates 2.0, Standard deviation 0.05305782465339428 %",100%
same,inhibition,"Thailand/16681/1984, Concentration 99.01 uM, Number of replicates 2.0, Standard deviation 0.03132758391075349 %",99.6%
same,inhibition,"Thailand/16681/1984, Concentration 198.0 uM, Number of replicates 2.0, Standard deviation 0.04155072348555595 %",99.5%
O=C(N[C@H](C(=O)O)c1ccc(OCc2ccccc2)cc1)OCc1ccccc1,inhibition,"Thailand/16681/1984, Concentration 49.5 uM, Number of replicates 2.0, Standard deviation 1.5755205914644184 %",1.16%
same,inhibition,"Thailand/16681/1984, Concentration 99.01 uM, Number of replicates 2.0, Standard deviation 1.1157080020325059 %",3.53%
same,inhibition,"Thailand/16681/1984, Concentration 198.0 uM, Number of replicates 2.0, Standard deviation 0.14215963415330513 %",10.6%
NCc1ccc(NC(=O)[C@@H](NC(=O)OCc2ccccc2)c2ccc(OCc3ccccc3)cc2)cc1,inhibition,"Thailand/16681/1984, Concentration 49.5 uM, Number of replicates 2.0, Standard deviation 0.2921733335266154 %",1.85%
same,inhibition,"Thailand/16681/1984, Concentration 99.01 uM, Number of replicates 2.0, Standard deviation 0.5182536650923871 %",1.48%
same,inhibition,"Thailand/16681/1984, Concentration 198.0 uM, Number of replicates 2.0, Standard deviation 0.5806748336109616 %",1.92%
Cc1cc(CO)c2cccc(Cc3ccccc3C(=O)N(c3ncccn3)S(=O)(=O)c3ccc(N)cc3)c2n1,inhibition,"Thailand/16681/1984, Concentration 49.95 uM, Number of replicates 2.0, Standard deviation 1.284948840815395 %",27.7%
same,inhibition,"Thailand/16681/1984, Concentration 99.9 uM, Number of replicates 2.0, Standard deviation 0.4850893215235289 %",47.5%
Cc1cc(CO)c2cccc(CC(=O)NCc3ccc(S(N)(=O)=O)cc3)c2n1,inhibition,"Thailand/16681/1984, Concentration 49.95 uM, Number of replicates 2.0, Standard deviation 1.717051818740604 %",21.3%
same,inhibition,"Thailand/16681/1984, Concentration 99.9 uM, Number of replicates 2.0, Standard deviation 5.294472274247832 %",43.7%
Cc1cc(CO)c2cccc(CC(=O)N(c3ncccn3)S(=O)(=O)c3ccc(N)cc3)c2n1,inhibition,"Thailand/16681/1984, Concentration 49.95 uM, Number of replicates 2.0, Standard deviation 0.013152514133703636 %",99.6%
same,inhibition,"Thailand/16681/1984, Concentration 99.9 uM, Number of replicates 2.0, Standard deviation 0.02076996694616858 %",99.4%
Cc1cc(CO)c2cccc(Cc3cccc(C(=O)N(c4ncccn4)S(=O)(=O)c4ccc(N)cc4)c3)c2n1,inhibition,"Thailand/16681/1984, Concentration 49.95 uM, Number of replicates 2.0, Standard deviation 1.2554851591331873 %",27.5%
same,inhibition,"Thailand/16681/1984, Concentration 99.9 uM, Number of replicates 2.0, Standard deviation 1.7606970720097574 %",55.5%
Cc1cc(CO)c2cccc(NC(=O)NCc3ccc(N)cc3)c2n1,inhibition,"Thailand/16681/1984, Concentration 49.95 uM, Number of replicates 2.0, Standard deviation 1.081774899946809 %",4.55%
same,inhibition,"Thailand/16681/1984, Concentration 99.9 uM, Number of replicates 2.0, Standard deviation 2.6483447678271466 %",14.1%
Cc1cc(CO)c2cccc(Cc3cccc(C(=O)NCc4ccc(S(N)(=O)=O)cc4)c3)c2n1,inhibition,"Thailand/16681/1984, Concentration 49.95 uM, Number of replicates 2.0, Standard deviation 0.214877109175697 %",5.4%
same,inhibition,"Thailand/16681/1984, Concentration 99.9 uM, Number of replicates 2.0, Standard deviation 0.2579967069502225 %",18%
CC(=O)N[C@@H](CCCCN)C(=O)Nc1cccc(Cc2cccc3c(CO)cc(C)nc23)c1,inhibition,"Thailand/16681/1984, Concentration 49.95 uM, Number of replicates 2.0, Standard deviation 0.858525740782908 %",-3.5%
same,inhibition,"Thailand/16681/1984, Concentration 99.9 uM, Number of replicates 2.0, Standard deviation 1.064156674332285 %",6.38%

# — ChEMBL document CHEMBL5606460, “ASAP - DENV-2 NS2B-NS3 protease fluorescence single point” (2024)
